In the library only some 4.5% were active in any assay of this set; here they are far more common.
TIM10 inh: growth inhibitors of isogenic TIM10 control yeast, primary screen, counter-screen for tim10-1 yeast inhibitor project, luminescence, uHTS; S. cerevisiae TIM10 strain growth, BacTiter-Glo luminescence, 24 h; inhibition, % at 10 µM; hit rate 1.4% among 330,000; AID 463195, 2010;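 active = inhibition of 40% or more at the single tested concentration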;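 note: wild-type TIM10 isogenic control strain grown at permissive 25 °C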
tim23-1 inh: growth inhibitors of tim23-1 mutant yeast, primary screen, luminescence, uHTS. inhibition, % at 20 µM. AID 463212, 2010. hit rate 1.3% among 330,000. S. cerevisiae tim23-1 growth, BacTiter-Glo luminescence, 24 h;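 active = growth inhibition of the mutant yeast at or above 50%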;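 note: temperature-sensitive mutant grown at 25 °C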
tim10-1 inh: growth inhibitors of tim10-1 mutant yeast, primary screen, luminescence, uHTS; S. cerevisiae tim10-1 ts strain growth, BacTiter-Glo, 24 h; inhibition, % at 20 µM; hit rate 2.2% among 330,000;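 active = inhibition of at least 40%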;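 note: mutant grown at 25 °C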
SKKanGAS inh: S. pyogenes SKKanGAS growth inhibitors in kanamycin, primary screen, streptokinase expression inhibitor project, SKKanGAS strain, BacTiter-Glo luminescence; 6 h; inhibition, % at 7.5 µM; hit rate 1.3% among 300,000; AID 1662, 2009;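 active = mean replicate score, as percent of positive control median, at least 50; inconclusive = mean below 50 but one replicate at or above 50; inactive = mean and every replicate below 50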;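 note: strain carries kanamycin resistance gene driven by streptokinase promoter and grows in 40 µg/ml kanamycin; loss of luminescence reflects streptokinase promoter inhibition or plain growth inhibition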
PfHsp90 yeast 2: growth inhibition of PfHsp90-expressing yeast, primary screen, antimalarial PfHsp90 inhibitor project, S. cerevisiae, BacTiter-Glo luminescence, single point, set 2; AID 504621, 2011; hit rate 0.32% among 310,000; inhibition, % at 9.4 µM; BacTiter-Glo ATP, 48 h; yeast lacking PDR1 and PDR3 efflux regulators;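 active = every replicate shows inhibition above about 80%, whatever the replicate mean, limit read from the data; inconclusive = mean inhibition reaches the set limit but some replicate falls short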
NLRP3 yeast inh: NALP3 inflammasome inhibitors in reconstituted yeast, primary screen, luminescence, uHTS | Yeast reconstituted NLRP3/ASC/caspase-1, beta-gal luminescence, 24 h | inhibition, % at 10 µM | hit rate 0.39% among 330,000 | AID 2825, 2010;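 active = inhibition of 50% or more; inactive = inhibition below 50%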
Numbers stand for hits; 0 = inactive; ? = inconclusive; - = no result shown.

SMILES	TIM10 inh	tim23-1 inh	tim10-1 inh	SKKanGAS inh	PfHsp90 yeast 2	NLRP3 yeast inh
COC(=O)[C@]1(C)N[C@H](CN(C)S(=O)(=O)c2ccc(F)cc2)[C@@H]2C(=O)N(C)C(=O)[C@@H]21	0	0	0	-	0	0
CN1c2ccccc2C(C)(C)C12C=Nc1c(ccc3ccccc13)O2 (stereo not given)	0	0	0	105	0	0
O=[N+]([O-])c1ccc(Sc2ccccc2)nc1	0	0	0	0	0	0
CCN1CCN(c2c(Cl)cccc2NC(=O)c2ccc([N+](=O)[O-])o2)CC1	0	0	0	0	-	0
CCCCNc1c2c3c(cccc3n(C)c1=O)C(=O)c1ccccc1-2	0	0	0	54	0	0
Cc1cc(SCC(=O)N/N=C/c2ccc(O)c(O)c2O)c(C)cc1Br	0	0	0	69	-	0
Cc1ccc(-n2c(N)c(-c3nc4ccccc4n3C)sc2=S)cc1	0	0	0	50	-	0
NC(=O)COC(=O)C1CSC2(c3ccc(F)cc3)CCC(=O)N12 (stereo not given)	0	0	0	0	0	0
CCn1c(SCC(=O)Nc2ccc(Cl)cc2)nc2nc3c(cc2c1=O)CCCC3	0	0	0	0	0	0
COc1ccc(CN2C(=O)c3cccnc3C2=O)cc1S(=O)(=O)N(C)c1cccc(C)c1	0	0	0	0	0	0
N#CCCN1CCC(NC(=O)OCc2ccccc2)CCC1=O (stereo not given)	0	0	0	0	0	0
Cc1ccc(NC(=S)Nc2cccc3ccccc23)cc1	0	0	0	0	0	0
CCCCC(CC)C(=O)Oc1ccc(O)c(C(C)(C)C)c1 (stereo not given)	0	0	0	61	0	0
COc1ccccc1NC(=S)NC(NC(=O)CC(C)C)C(Cl)(Cl)Cl (stereo not given)	0	0	0	0	0	0
O=C(COc1ccc(Cl)cc1Cl)NNC(=S)NC(=O)c1ccco1	0	0	0	95	0	0
O=C(CCC(=O)Nc1ccccc1Cl)NNC(=O)NC1CCCCC1	0	0	0	0	0	0
Cc1cccc(C(=O)NCC(=O)N2CCOCC2)c1	0	0	0	51	0	0
COc1ccc(C(OC(=O)c2ccco2)C(=O)NC2CCCC2)cc1OC (stereo not given)	0	0	0	0	0	0
COC(=O)C1=C(C)N(c2ccc(Cl)cc2)/C(=C/c2ccc(O)cc2)C1=O	0	0	0	0	0	0
Cn1c(=O)n(C)c2cc(NC(=O)CCc3ccccc3)c(Br)cc21	0	0	0	0	0	0
COc1ccc(NC(=O)C(C)N2C(=O)c3ccccc3C2=O)c(OC)c1 (stereo not given)	0	0	0	0	-	0
CCOc1ccc(NC(=O)CN2C(=O)NC(C)(c3ccc(OC(F)F)cc3)C2=O)cc1 (stereo not given)	0	0	0	0	0	0
O=C(NNC(=S)NC(=O)c1sc2ccccc2c1Cl)c1ccc(Cl)cc1	0	0	0	95.6	0	0
Cn1cccc1CC(=O)NNC(=S)NC(=O)c1ccc(F)cc1	0	0	0	65	0	0
CCCCCCCCC(=O)NNC(=O)c1c(O)c2ccccc2n(CCC)c1=O	0	0	0	117	0	0
SMILES	TIM10 inh	tim23-1 inh	tim10-1 inh	SKKanGAS inh	PfHsp90 yeast 2	NLRP3 yeast inh
Nc1[nH]n2c(=O)cc(-c3ccccc3)nc2c1N=Nc1ccc2c(c1)OCO2	0	0	0	56	-	0
COc1cc([N+](=O)[O-])cc(/C=N/NC(=O)c2cncc(Br)c2)c1O	0	0	0	94	0	0
CCOC(=O)[C@H]1[C@H]2COc3ccc(Cl)cc3[C@@H]2N2C(=O)CN(Cc3ccco3)C(=O)[C@@]12C	0	0	0	-	0	0
Clc1ccccc1Sc1ccc(-c2ccccn2)s1	0	0	0	62.2	-	0
CCN(CC)S(=O)(=O)c1ccc(C(C)NC(=O)C2CCCN2C(=O)c2cccs2)cc1 (stereo not given)	0	0	0	-	0	0
CN(C)c1ccc(-c2cc(O)c3ncccc3c2)cc1	0	0	0	-	101	0
Cc1noc(C)c1S(=O)(=O)N(CCc1ccccc1)Cc1ccccc1	0	0	0	54.4	0	0
CC(C)(C)c1cc[n+](C2=C([O-])c3ccccc3C(=O)/C2=N\S(=O)(=O)c2cccs2)cc1	0	0	0	56	-	0
COc1ccc(NC(=O)COC(=O)c2ccc(C)c(S(=O)(=O)N3CCCCC3)c2)cc1	0	0	0	-	-	0
CCCn1cc(CN2CCC(n3nccc3NC(=O)CCOc3ccccc3)CC2)c(C)n1	0	0	0	0	0	0
COc1ccc(C(C(=O)NCc2ccccc2)N(C(=O)c2snc(C(N)=O)c2N)C2CCCC2)cc1O (stereo not given)	0	0	0	0	0	0
CCNC(=O)NC(=O)CSc1ccc(S(=O)(=O)N2CCCCC2)cn1	0	0	0	-	0	0
Cc1cccc(Cn2ccc(NC(=O)c3cccnc3)n2)c1	0	0	0	0	0	0
O=C(Nc1nc(-c2ccccn2)cs1)c1cc(Cl)ccc1[N+](=O)[O-]	0	0	0	95.0	-	0
O=C(Nc1ccccc1N1CCOCC1)c1cccnc1Cl	0	0	0	0	0	0
COc1cc(C(=O)NNC(=S)NC(=O)/C=C/c2ccccc2)cc(OC)c1OC	0	0	0	93.2	0	0
Cc1cc(C(=O)N/N=C/c2ccc([N+](=O)[O-])s2)n[nH]1	0	0	0	109	0	0
CCCCCCCCCC(=O)NNC(=O)c1c(O)c2ccccc2n(CCC)c1=O	0	0	0	101	0	0
COc1ccc(C(=O)NCC(=O)OCC(=O)c2ccc(Cl)cc2)cc1OC	0	0	0	0	0	0
FC(F)(F)c1cccc(NC(=S)NC2CCCC2)c1	0	0	0	0	0	0
O=C(COC(=O)c1ccc(O)cc1O)c1ccc2c(c1)OCO2	0	0	0	52	0	0
CC1CCCC(NC(=O)CN2CCN(S(=O)(=O)c3ccc(Br)s3)CC2)C1C (stereo not given)	0	0	0	-	-	0
COc1cc(C2/C(=C(\O)c3ccc4c(c3)CC(C)O4)C(=O)C(=O)N2CCCn2ccnc2)cc(OC)c1OC (stereo not given)	0	0	0	0	0	0
CCOC(=O)C1=CN(Cc2cccc(-c3ccc4c(c3)OCO4)c2)S(=O)(=O)N(C)C1C (stereo not given)	0	0	0	-	0	-
Cc1c(NC(=O)CSC2=C(C#N)C(c3ccccc3F)CC(=O)N2)c(=O)n(-c2ccccc2)n1C (stereo not given)	0	0	0	96	0	0

High-throughput results (PubChem)
